This passage reports Potency and outcome results from PubChem BioAssay (NCATS).

Assay [1] can be described thus: Natriuretic polypeptide receptor (hNpr1) antagonism - Pilot counterscreen GloSensor control cell line (AID 1347045; calls by dose curve; further: series mostly up to about 38 µM). The method in brief:
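HEK293 cGMP-sensor cells; 2% GloSensor reagent 2 h RT; LOPAC compounds in 1:5 titrations 30-50 min; 50 uM SNP 20 min; luminescence pre-read and post-read.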

For assay [2], the target named is Atrial natriuretic peptide receptor 1 (Homo sapiens) (UniProt P16066). As to the kind of experiment: Natriuretic polypeptide receptor (hNpr1) antagonism - Pilot screen (AID 1347049; calls by dose curve;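 further: agonist-evoked cGMP luminescence read 20 min after hNppA addition; series mostly up to about 58 µM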). The method in brief: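 cGMP-sensor HEK293/hNpr1 cells, 1500/well, plated overnight at 37C. 2% GloSensor reagent, 2 h RT. Compound (23 nL pin transfer) 30 min RT, baseline luminescence pre-read. 0.1 nM hNppA, 20 min RT, post-read.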
Atrial natriuretic peptide receptor 1 (Homo sapiens), sequence (P16066 whole entry, looked up): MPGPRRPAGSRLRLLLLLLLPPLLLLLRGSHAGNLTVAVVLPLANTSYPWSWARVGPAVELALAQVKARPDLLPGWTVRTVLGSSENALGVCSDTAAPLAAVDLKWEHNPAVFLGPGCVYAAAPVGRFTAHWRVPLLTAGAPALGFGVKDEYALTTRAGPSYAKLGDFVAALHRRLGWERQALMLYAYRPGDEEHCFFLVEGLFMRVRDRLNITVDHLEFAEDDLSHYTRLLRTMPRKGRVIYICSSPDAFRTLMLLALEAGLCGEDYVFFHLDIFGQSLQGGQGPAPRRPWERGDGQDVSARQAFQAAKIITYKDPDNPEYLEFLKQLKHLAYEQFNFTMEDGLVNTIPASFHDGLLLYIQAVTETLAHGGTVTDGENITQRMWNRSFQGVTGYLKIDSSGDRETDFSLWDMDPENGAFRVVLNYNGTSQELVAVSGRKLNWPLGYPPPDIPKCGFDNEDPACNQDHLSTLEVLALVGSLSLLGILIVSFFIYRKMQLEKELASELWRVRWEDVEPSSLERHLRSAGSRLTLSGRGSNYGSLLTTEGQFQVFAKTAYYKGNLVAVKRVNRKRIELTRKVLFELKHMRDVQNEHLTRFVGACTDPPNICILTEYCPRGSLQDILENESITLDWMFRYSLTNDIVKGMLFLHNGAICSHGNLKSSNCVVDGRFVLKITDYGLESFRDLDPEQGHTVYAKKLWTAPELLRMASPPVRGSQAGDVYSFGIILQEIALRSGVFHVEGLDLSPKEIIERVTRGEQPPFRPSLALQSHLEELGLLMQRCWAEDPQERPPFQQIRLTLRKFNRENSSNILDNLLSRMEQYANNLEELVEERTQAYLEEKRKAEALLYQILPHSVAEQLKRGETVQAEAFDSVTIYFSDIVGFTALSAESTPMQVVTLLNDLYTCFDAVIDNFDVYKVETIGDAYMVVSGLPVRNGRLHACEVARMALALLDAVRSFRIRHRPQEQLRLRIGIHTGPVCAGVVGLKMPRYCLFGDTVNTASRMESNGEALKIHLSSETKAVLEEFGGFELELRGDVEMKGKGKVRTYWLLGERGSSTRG

For assay [3], the target named is Atrial natriuretic peptide receptor 2 (Homo sapiens) (UniProt P20594). The assay is described as follows: Natriuretic polypeptide receptor (hNpr2) antagonism - Pilot subtype selectivity assay (AID 1347050; calls by dose curve). The method in brief:
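Luminescence from a genetically encoded cGMP luciferase biosensor in hNpr2-expressing HEK293 cells is read before and 20 min after adding 1 nM hNppC. Test compounds, in interplate 1:5 titrations, are added 30-50 min ahead of the agonist.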

A short description of assay [4]: NS1 protein of Zika virus - qHTS assay to identify small molecule inhibitors in human HEK 293 cells (AID 1347053). Further: series mostly up to about 46 µM; nearly all actives have a fitted effect of over 55% in size. Summed up: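 TR-FRET signal from two anti-ZIKV NS1 antibodies quantified NS1 in HEK 293 cells 24 h after MR766 infection at MOI = 0.5; compounds were added 1 h before virus. Uninfected cells and infected cells defined the NS1 normalization range.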
Assay [5] concerns the target T1, Tyrosine-protein phosphatase non-receptor type substrate 1 (Homo sapiens) + Leukocyte surface antigen CD47 (Homo sapiens) (UniProt P78324+Q08722). The assay is described as follows: CD47-SIRPalpha protein protein interaction - LANCE assay qHTS validation (AID 1347057; active means well fitted curve in the direction sought with a large enough effect in the signal ratio, with a control signal flat, not every such curve was filed as active; the % refers to the signal ratio; further: series mostly up to about 38 µM). The method in brief: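 Inhibition of soluble CD47/SIRPalpha ectodomain association by titrated compounds, measured as 665/615 nm time-resolved FRET ratio after sequential 30 min room-temperature incubations.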

The target in assay [6] is T1, Tyrosine-protein phosphatase non-receptor type substrate 1 (Homo sapiens) + Leukocyte surface antigen CD47 (Homo sapiens). As to the kind of experiment: CD47-SIRPalpha protein protein interaction - HTRF assay qHTS validation (AID 1347058; active means well fitted curve in the direction sought with a large enough effect in the signal ratio, not every such curve was filed as active; the % refers to the signal ratio; further: series mostly up to about 38 µM). Summed up:
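Soluble extracellular domains (6His-CD47, Avi-tag-biotinylated SIRPalpha) in PBS pH 7.4 with 0.05% IGEPAL CA-630. Compounds were preincubated 30 min at RT with CD47 and anti-His-Eu, then SIRPalpha and SAV-XL665 were added. TR-FRET 665/615 ratio.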

Assay [7] shares this target. As to the kind of experiment: CD47-SIRPalpha protein protein interaction - Alpha assay qHTS validation (AID 1347059).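 Further: bead proximity luminescence from CD47 binding SIRPalpha after compound preincubation with SIRPalpha.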 The method in brief: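 SIRPalpha-biotin 25 nM + cpd, 30 min RT, dark; add CD47-His 12.5 nM, 30 min; add Ni-NTA/SAV beads 10 ug/mL, 30 min; AlphaScreen. Buffer PBS pH 7.4 + 0.05% IGEPAL CA-630. Non-biotinylated SIRPalpha as control inhibitor.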
For assay [8], the target named is Parathyroid hormone/parathyroid hormone-related peptide receptor (Homo sapiens) (UniProt Q03431). As to the kind of experiment: qHTS for PTHR1 Agonists: Optimization Screen against the NCGC LOPAC library (AID 1347079).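 Further: GloSensor cAMP luminescence in HEK-293 GP2 cells expressing human PTHR1 with IBMX.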 Summed up: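 Signal increase flags agonism. GP2 cells, derived from HEK-293, express human PTHR1 and a GloSensor cAMP construct.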
Parathyroid hormone/parathyroid hormone-related peptide receptor (Homo sapiens), sequence (Q03431 whole entry, looked up): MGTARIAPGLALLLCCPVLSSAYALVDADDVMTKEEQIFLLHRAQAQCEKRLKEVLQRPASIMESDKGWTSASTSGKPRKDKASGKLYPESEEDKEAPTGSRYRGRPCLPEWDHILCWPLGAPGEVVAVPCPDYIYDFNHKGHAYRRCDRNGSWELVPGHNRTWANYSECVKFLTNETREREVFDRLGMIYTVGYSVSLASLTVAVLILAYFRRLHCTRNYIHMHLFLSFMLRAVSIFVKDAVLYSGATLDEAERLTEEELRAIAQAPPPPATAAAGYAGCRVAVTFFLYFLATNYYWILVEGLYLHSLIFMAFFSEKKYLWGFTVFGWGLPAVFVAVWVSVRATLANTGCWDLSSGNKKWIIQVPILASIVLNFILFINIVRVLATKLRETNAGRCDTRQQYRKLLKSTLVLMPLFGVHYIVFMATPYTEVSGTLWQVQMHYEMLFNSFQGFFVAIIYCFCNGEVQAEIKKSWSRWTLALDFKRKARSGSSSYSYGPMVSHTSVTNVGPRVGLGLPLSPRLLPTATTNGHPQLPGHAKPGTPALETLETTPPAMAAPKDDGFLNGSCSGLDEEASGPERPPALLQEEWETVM
Assay [9] is described as follows: P-glycoprotein substrates identified in KB-8-5-11 adenocarcinoma cell line, qHTS therapeutic library screen (AID 1346987). Further: nearly all actives have a fitted effect of over 65% in size. Further: potency means the concentration at half of the fitted maximal effect. Summed up: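 In this qHTS, P-gp-rich KB-8-5-11 cells received library compounds across a concentration range. Viability was quantified by luminescence after 72 h at 37 degree C.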
The nature of assay [10]: qHTS of pediatric cancer cell lines to identify multiple opportunities for drug repurposing: Primary screen for DAOY cells (AID 1347090). Further: nearly all actives have a fitted effect of over 55% in size. Further: potency means the concentration at half of the fitted maximal effect. The method in brief: (§1)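 Viability measured as metabolically active cells via CellTiter-Glo luminescence following 48 hours of compound exposure, 11-point dilutions in confirmatory testing. 500-1,000 cells/well plated 5 hours before dosing; controls were DMSO and 2.3 µM bortezomib.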

A short description of assay [11]: qHTS of pediatric cancer cell lines to identify multiple opportunities for drug repurposing: Primary screen for SJ-GBM2 cells (AID 1347091). The method in brief: as §1
Assay [12] is described as follows: qHTS of pediatric cancer cell lines to identify multiple opportunities for drug repurposing: Primary screen for SK-N-MC cells (AID 1347093). Further: potency means the concentration at half of the fitted maximal effect. Summed up:
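Metabolically active cells were quantified by ATP-dependent luminescence (CellTiter-Glo, 15 min at room temperature) following 48 h treatment. Cells had been plated at 500-1,000 per well and settled for 5 h beforehand.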

Assay [13] in a line: qHTS of pediatric cancer cell lines to identify multiple opportunities for drug repurposing: Primary screen for U-2 OS cells (AID 1347096). Further: nearly all actives have a fitted effect of over 50% in size. The method in brief:
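Viability after 48 h compound treatment at 37C, 500-1,000 cells/well, read as ATP luminescence with CellTiter-Glo. Primary screens used 11-point (MIPE, 0.78 nM-46 µM) or 8-point (NPC, 0.59 nM-46 µM) final concentrations; follow-up screens used 11-point dilutions.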

Assay [14] can be described thus: qHTS of pediatric cancer cell lines to identify multiple opportunities for drug repurposing: Primary screen for TC32 cells (AID 1347089). Further: nearly all actives have a fitted effect of over 60% in size. The method in brief: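 Luminescent CellTiter-Glo read-out of metabolically active TC32 cells after 48 h compound exposure. Primary: MIPE 11-point, 0.78 nM–46 µM; NPC 8-point, 0.59 nM–46 µM. Confirmatory: 11-point dilutions.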

A short description of assay [15]: qHTS of pediatric cancer cell lines to identify multiple opportunities for drug repurposing: Primary screen for BT-37 cells (AID 1347094). Further: series mostly up to about 57 µM. Summed up: (§2)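 Cells plated at 500-1,000/well in growth medium, compounds added after 5 h. MIPE tested at 11 points (from 0.78 nM), NPC at 8 points (from 0.59 nM). CellTiter-Glo luminescence after 48 h; concentration-response curves from primary screen.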

Assay [16] is described as follows: qHTS of pediatric cancer cell lines to identify multiple opportunities for drug repurposing: Primary screen for NB-EBc1 cells (AID 1347095). Summed up: as §2
Assay [17] in a line: qHTS of pediatric cancer cell lines to identify multiple opportunities for drug repurposing: Primary screen for SK-N-SH cells (AID 1347098). Further: nearly all actives have a fitted effect of over 65% in size. Further: potency means the concentration at half of the fitted maximal effect. The method in brief: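 Cells (500-1,000/well) rested 5 h, then received compounds for 48 h; metabolically active cells were measured by CellTiter-Glo luminescence. Final concentrations spanned up to 46 µM (MIPE, 11-point) or 0.59 nM-46 µM (NPC, 8-point) in primary screens, 11-point in follow-ups.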

Assay [18] can be described thus: qHTS of pediatric cancer cell lines to identify multiple opportunities for drug repurposing: Primary screen for A673 cells (AID 1347092). Further: nearly all actives have a fitted effect of over 45% in size. Further: potency means the concentration at half of the fitted maximal effect. Summed up:
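A673 cells (500-1,000 cells/well in growth media) were pre-incubated 5 h at 37 degrees C, then exposed to compounds for 48 h. Viability was read as CellTiter-Glo luminescence; concentration-response curves came directly from the primary screen.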

Assay [19] in a line: qHTS of pediatric cancer cell lines to identify multiple opportunities for drug repurposing: Primary screen for Saos-2 cells (AID 1347097). Further: nearly all actives have a fitted effect of over 40% in size. Summed up: as §2
Assay [20] is described as follows: qHTS of pediatric cancer cell lines to identify multiple opportunities for drug repurposing: Primary screen for NB1643 cells (AID 1347099). Further: nearly all actives have a fitted effect of over 50% in size. The method in brief:
as §2

Molecules are shown by their SMILES. Inconclusive results are not listed. Activity calls are given as the source filed them. Unless noted, the call rests on the fitted dose curve; in most records, active means well fitted curve in the direction sought with a large enough effect; inconclusive means small, poorly fitted or top-dose-only effect, or another doubt; inactive means no such curve, though single readings can be large; an effect the other way counts as inactive or inconclusive.

T1 sequence (P78324 whole entry, looked up, the tested form may be a part): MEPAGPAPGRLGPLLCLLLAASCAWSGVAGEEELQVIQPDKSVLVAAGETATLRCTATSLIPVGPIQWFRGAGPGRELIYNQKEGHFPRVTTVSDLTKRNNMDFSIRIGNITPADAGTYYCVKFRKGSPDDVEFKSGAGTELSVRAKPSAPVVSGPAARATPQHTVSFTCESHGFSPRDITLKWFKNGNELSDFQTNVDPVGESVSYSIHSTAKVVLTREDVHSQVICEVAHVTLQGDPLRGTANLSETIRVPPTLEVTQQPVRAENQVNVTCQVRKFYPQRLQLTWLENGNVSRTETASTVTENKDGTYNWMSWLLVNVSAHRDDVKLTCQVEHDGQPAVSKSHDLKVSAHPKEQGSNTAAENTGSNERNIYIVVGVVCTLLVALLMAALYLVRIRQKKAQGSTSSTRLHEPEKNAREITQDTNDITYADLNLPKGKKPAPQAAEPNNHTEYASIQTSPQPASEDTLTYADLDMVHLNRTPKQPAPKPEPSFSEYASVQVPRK
T1 sequence (Q08722 whole entry, looked up, the tested form may be a part): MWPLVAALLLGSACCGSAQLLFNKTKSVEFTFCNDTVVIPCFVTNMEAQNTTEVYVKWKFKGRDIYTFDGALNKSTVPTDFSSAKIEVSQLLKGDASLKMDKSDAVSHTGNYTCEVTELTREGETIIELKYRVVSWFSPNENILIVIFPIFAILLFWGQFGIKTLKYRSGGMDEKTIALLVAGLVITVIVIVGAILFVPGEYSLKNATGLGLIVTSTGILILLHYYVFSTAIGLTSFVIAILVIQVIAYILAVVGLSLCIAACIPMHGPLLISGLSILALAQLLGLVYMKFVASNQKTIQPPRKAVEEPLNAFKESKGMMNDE
Atrial natriuretic peptide receptor 2 (Homo sapiens), sequence (P20594 whole entry, looked up): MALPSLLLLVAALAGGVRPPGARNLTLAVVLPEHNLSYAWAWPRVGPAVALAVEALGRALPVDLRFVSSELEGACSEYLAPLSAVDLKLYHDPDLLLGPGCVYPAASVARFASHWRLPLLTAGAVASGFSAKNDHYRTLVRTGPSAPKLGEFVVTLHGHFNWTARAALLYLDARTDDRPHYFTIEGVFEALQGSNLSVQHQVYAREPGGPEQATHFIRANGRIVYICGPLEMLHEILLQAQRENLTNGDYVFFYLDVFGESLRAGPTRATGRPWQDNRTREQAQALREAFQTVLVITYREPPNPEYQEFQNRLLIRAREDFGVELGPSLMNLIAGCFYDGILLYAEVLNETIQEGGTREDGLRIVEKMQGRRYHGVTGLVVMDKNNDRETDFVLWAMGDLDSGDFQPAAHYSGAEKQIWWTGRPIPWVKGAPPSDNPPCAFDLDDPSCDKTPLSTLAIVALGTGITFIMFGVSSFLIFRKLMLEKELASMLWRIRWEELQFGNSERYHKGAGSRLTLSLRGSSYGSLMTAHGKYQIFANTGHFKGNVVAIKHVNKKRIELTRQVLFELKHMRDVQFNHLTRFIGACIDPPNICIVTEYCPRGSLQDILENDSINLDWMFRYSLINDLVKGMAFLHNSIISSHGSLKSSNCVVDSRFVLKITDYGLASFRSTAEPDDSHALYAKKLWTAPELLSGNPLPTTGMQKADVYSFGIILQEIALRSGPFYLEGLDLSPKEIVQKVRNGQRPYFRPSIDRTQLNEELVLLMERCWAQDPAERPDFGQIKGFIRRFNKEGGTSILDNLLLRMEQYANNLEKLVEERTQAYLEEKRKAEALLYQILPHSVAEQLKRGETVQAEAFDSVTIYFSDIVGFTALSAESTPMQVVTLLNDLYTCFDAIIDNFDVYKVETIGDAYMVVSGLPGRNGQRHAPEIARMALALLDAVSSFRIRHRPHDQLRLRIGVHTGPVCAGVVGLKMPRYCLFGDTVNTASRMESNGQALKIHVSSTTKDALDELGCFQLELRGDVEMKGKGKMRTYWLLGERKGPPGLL

Consider `CO/N=C(\C(=O)N[C@@H]1C(=O)N2C(C(=O)O)=C(COC(C)=O)CS[C@H]12)c1csc(N)n1`, for which the Potency entry in [1], in assay [2], in assay [3], in [4], in [5] and in [7] was “inactive” in each case. Besides, the Potency entry in [8] was “inactive”. Besides, the result in [6] was inactive.

With `Cc1nc2ccccc2n1Cc1ccc(Cl)cc1`, the Potency in assay [9] is 4.11 µM (active); in [10], 5.31 µM (active); in [12] it was 18.8 µM (active). For the same compound, the Potency entry in [4], in [11] and in [13] was “inactive” throughout.

On to `CN(C)c1ccc(N=NS(=O)(=O)O)cc1`, for which the Potency result in assay [9], in assay [4], in [14], in assay [11], in [15] and in assay [16] was “inactive” throughout. Further, the Potency result in [13] and in assay [17] was “inactive” throughout.

For the compound `CC(C(=O)O)c1ccc(C(=O)c2ccccc2)s1` (centres undefined), the Potency result in assay [9], in [4], in [14], in assay [10], in assay [18] and in assay [12] was “inactive” throughout. For the same compound, the Potency entry in assay [15], in assay [16], in assay [13], in [19], in assay [17] and in [20] was “inactive” throughout.

For the compound `C#CC1(O)CC[C@H]2[C@@H]3CCC4=CCCC[C@@H]4[C@H]3CC[C@@]21C` (some centres undefined), the Potency entry in assay [9], in assay [4], in [14], in assay [11], in assay [15] and in assay [16] was “inactive” in each case. Besides, the Potency in assay [17] is 24.4 µM (active).

With `S=c1[nH]c2ccccc2s1`, the Potency result in [9], in assay [4], in [10], in assay [11], in assay [15] and in assay [16] was “inactive” each time. Moreover, the Potency entry in [13], in assay [19] and in [17] was “inactive” each time. In addition, the Potency in [18] is 19.3 µM (active).

Regarding `CC(C)CC(NP(=O)(O)O[C@@H]1O[C@@H](C)[C@H](O)[C@@H](O)[C@H]1O)C(=O)NC(Cc1c[nH]c2ccccc12)C(=O)O` (some centres undefined), the Potency result in [1], in assay [2], in assay [3], in assay [4], in assay [5] and in [7] was “inactive” in each case. The Potency entry in assay [8] is “inactive”. The result in assay [6] was inactive.

`CC1OC1P(=O)(O)O` (centres undefined): the Potency result in assay [1], in assay [2], in assay [3], in [4], in assay [5] and in assay [7] was “inactive” throughout. The Potency result in assay [8] was “inactive”. Besides, the result in [6] was inactive.

Turning to `COC(=O)C1=C(C)NC(C)=C(C(=O)OC)C1c1cccc(NC(=O)NCCCN2CCC(c3cccc(OC)c3)CC2)c1`, the Potency result in assay [9], in assay [5] and in assay [7] was “inactive” in each case. Also, in [6], the outcome was inactive.

As to `CNC(=O)[C@H]1O[C@@H](n2cnc3c(NCc4cccc(I)c4)ncnc32)[C@H](O)[C@@H]1O`, the Potency result in [1], in [2], in assay [3], in assay [4], in assay [5] and in assay [7] was “inactive” in each case. Also, the Potency entry in assay [8] was “inactive”. For the same compound, the result in [6] was inactive.

As to `Cc1ccc(O)c(-n2nc3ccccc3n2)c1`, the Potency entry in assay [9], in [14], in [10], in assay [11], in assay [18] and in assay [12] was “inactive” throughout. Also, the Potency result in assay [15], in assay [16], in [13], in assay [19], in assay [17] and in [20] was “inactive” throughout.

Consider `OC[C@H]1O[C@@H](n2cnc3c(NC4CCCC4)ncnc32)[C@H](O)[C@@H]1O`, for which the Potency result in assay [1], in assay [2], in assay [3], in [4], in assay [5] and in [7] was “inactive” each time. For the same compound, in assay [8], the Potency entry is “inactive”. Moreover, the result in assay [6] was inactive.
